Screens as filed in PubChem.
CYP2C9 act: CYP2C9 (human) activation; recombinant CYP2C9, luciferin-H conversion, luminescence; stronger effect = higher value; factor 1 = untreated enzyme, 0 = blocked; P11712; 96,000 compounds, 1.4% hits; activation factor at 5 µM; AID 1024;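 active means activation factor of 2 or more for CYP2C9 at a 5 µM dose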
CYP2C9 inh: blocks human cytochrome P450 2C9; CYP2C9 Supersomes, luciferin-H conversion, luminescence; P11712; 96,000 compounds, 20% hits; AID 777; inhibition, % at 5 µM;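 active means blocking of liver enzyme CYP2C9 beyond about 50% at 5 µM, limit read from the data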
sEH inhibitor: blocks human soluble epoxide hydrolase activity; AID 707; recombinant human sEH enzymatic activity assay; inhibition, % at 2 µM; P34913; 91,000 compounds, 0.34% hits; in the data active means inhibition above about 80%
Target sequence (P34913 whole entry, looked up): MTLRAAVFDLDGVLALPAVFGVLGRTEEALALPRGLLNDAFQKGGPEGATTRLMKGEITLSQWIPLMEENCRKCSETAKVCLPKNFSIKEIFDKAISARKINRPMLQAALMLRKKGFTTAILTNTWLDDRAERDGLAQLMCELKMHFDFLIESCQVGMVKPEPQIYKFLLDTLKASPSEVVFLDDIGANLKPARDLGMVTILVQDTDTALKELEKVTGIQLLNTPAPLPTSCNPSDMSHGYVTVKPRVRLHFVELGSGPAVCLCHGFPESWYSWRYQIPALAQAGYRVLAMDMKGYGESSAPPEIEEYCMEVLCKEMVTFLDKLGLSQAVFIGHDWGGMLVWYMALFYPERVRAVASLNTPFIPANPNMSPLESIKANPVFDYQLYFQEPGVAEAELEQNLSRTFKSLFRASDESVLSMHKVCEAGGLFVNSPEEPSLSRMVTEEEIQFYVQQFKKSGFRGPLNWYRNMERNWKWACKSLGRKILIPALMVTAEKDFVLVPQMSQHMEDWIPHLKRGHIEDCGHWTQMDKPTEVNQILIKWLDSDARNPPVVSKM
CYP2C19 inhib: inhibitors of human CYP2C19 | CYP2C19 Supersomes, luciferin-H EGE luminescence, 30 min | inhibition, % at 5 µM | 96,000 compounds, 21% hits;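 active means CYP2C19 inhibition above a set limit at 5 µM in the primary screen, cut at about 50% in these data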
CYP2C19 activ: increases human CYP2C19 enzyme activity | recombinant CYP2C19, luciferin-H EGE luminescence; stronger effect = higher value; 0 = fully inhibited enzyme, 1 = untreated enzyme | activation factor at 5 µM | 96,000 tested, under 10 active | AID 1025;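 active means activation factor of at least 2 at 5 µM in the primary screen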
sEH activator: soluble epoxide hydrolase (human) activation | P34913 | purified human sEH enzymatic activity, activator screen | activation, % at 2 µM | 91,000 compounds, 0.04% hits; in the data active means activation above about 37%
A number is an active result; - = inactive; . = no result given. Only some compounds are listed: those with a hit (about 27% of all), similar ones and a draw of the others.

SMILES | CYP2C9 act | CYP2C9 inh | sEH inhibitor | CYP2C19 inhib | CYP2C19 activ | sEH activator
Cc1ccnc(N2C(=O)C3C4CC(C(Br)C4Br)C3C2=O)c1 (centres undefined) | - | - | - | - | - | -
Cc1nn(-c2ccccc2)c(C)c1C(=O)OCC(=O)Nc1ccc2c(c1)OCO2 | - | 89 | . | 95 | - | .
CS(=O)(=O)N(CC(=O)NCC1CCCO1)c1ccc(Cl)c(Cl)c1 (centres undefined) | - | - | - | - | - | -
CCCCS(=O)(=O)c1sc2nc(C)cc(C)c2c1N | 2.7 | - | - | 89 | - | -
CC(=O)Oc1c(Cl)c(N2CCOCC2)c(OC(C)=O)c2ccccc12 | - | - | . | 52 | - | .
O=C(Nc1cc(S(=O)(=O)N2CCOCC2)ccc1Cl)C(=O)c1c(-c2ccccc2)cc2ccccn12 | - | 70 | - | - | - | -
Nc1nc(SCc2c(Cl)cccc2Cl)n[nH]1 | - | - | - | - | - | -
O=C(Cc1cccs1)Nc1ccc(Cl)cc1 | - | 64 | - | 94 | - | -
Nc1nonc1C(=O)NCCNC(=O)c1cccs1 | - | - | - | - | - | -
CSc1c[n+]2c(n1C)CCC2 | - | - | - | - | - | -
CCOC(=O)c1ccc(N2C(=O)C3ON(c4ccccc4)C(c4ccco4)C3C2=O)cc1 (centres undefined) | - | - | - | - | - | -
CCCn1nnnc1SCC(=O)Nc1ccc(F)cc1 | - | - | - | 96 | - | -
O=S(=O)(NC1CCCc2ccccc21)c1cnc[nH]1 (centres undefined) | - | 51.6 | . | 68.3 | - | .
Cc1cc(C(=O)NC(C)c2ccncc2)no1 (centres undefined) | - | - | . | - | - | .
Cc1cc(C)n(S(=O)(=O)c2ccc3ccccc3c2)n1 | 2.3 | - | - | 61.3 | - | -
C=CCOC(=O)C1=C(C)NC(SCC(=O)Nc2ccccc2)=C(C#N)C1c1ccco1 (centres undefined) | - | 72 | - | 60 | - | -
Cn1c(SCC(=O)N2CCOCC2)nc2sc3c(c2c1=O)CCCC3 | - | 88 | - | 60 | - | -
CCCn1c(=O)[nH]c(=O)c2c1nc(-c1ccc(OC(F)F)c(OC)c1)n2CCOC | - | 54 | - | - | - | -
Cc1cc(C(=O)CSc2nnc(-c3cccc(F)c3)n2N)c(C)n1Cc1ccc2c(c1)OCO2 | - | - | - | - | - | -
Cc1ccc2cc(C(c3nnnn3C3CCCC3)N(Cc3ccco3)Cc3cccs3)c(=O)[nH]c2c1 (centres undefined) | - | - | - | - | - | -
Cc1ccc(-n2ncc3c(=O)n(CC(=O)N4CCCc5ccccc54)cnc32)cc1C | . | . | - | . | . | -
C=CCCCCCCCCC(=O)NN | - | 88.9 | - | 100.0 | - | -
CC(CCc1ccccc1)NC(=O)CN1CCN(Cc2ccc(Cl)cc2)C1=O (centres undefined) | - | 56 | - | 71 | - | -
CC1(C)CC(=O)C2=C(C1)N(Cc1ccco1)C(=O)C2(O)C(F)(F)F (centres undefined) | - | - | - | - | - | -
COc1ccc(OCC(=O)Nc2cccc(-c3nc4ccccc4o3)c2)cc1 | - | - | - | - | - | -
SMILES | CYP2C9 act | CYP2C9 inh | sEH inhibitor | CYP2C19 inhib | CYP2C19 activ | sEH activator
CC1Cc2ccccc2N1C(=O)CN1CCc2ccccc2C1 (centres undefined) | - | - | . | 92.0 | - | .
Cc1ccc(C(=O)/C=C/c2ccccc2)o1 | - | 57 | - | 69 | - | -
N#CCCN1CCN(C(=S)c2ccc(-c3cccc(Cl)c3)o2)CC1 | - | - | . | 92.6 | - | .
COc1ccc(-c2nc(C#N)c(N3CCCCCC3)o2)cc1 | - | 50 | - | - | - | -
COc1ccccc1-c1cc(C(=O)N/N=C/C=C/c2ccccc2[N+](=O)[O-])c2ccccc2n1 | - | 66 | - | - | - | -
CNC(=O)CCn1nc(-c2ccc(Cl)cc2)c2ccccc2c1=O | - | - | - | - | - | -
O=C1c2ccccc2C(Nc2cccnc2)N1Cc1ccc2c(c1)OCO2 (centres undefined) | - | - | . | 57 | - | .
Cc1nc2ccc(NS(=O)(=O)c3ccc4c(c3)OCCO4)cc2s1 | - | 98 | - | 98 | - | -
NC(=O)C1(N2CCCCC2)CCN(C(=O)CSc2nc(C(F)(F)F)cc(=O)[nH]2)CC1 | - | - | - | - | - | -
COc1ccccc1S(=O)(=O)Cc1ccc(C(=O)N2CCN(c3cccc(Cl)c3)CC2)o1 | - | - | - | 53.0 | - | -
COc1ccc(-c2c3c(=O)n(C)c(=O)n(C)c3cn2C2CCCCC2)cc1 | - | 77 | - | 70 | - | -
Cc1c(C(=O)NCc2cccnc2)oc2ccccc12 | - | - | - | 63.6 | - | -
COc1cc(S(=O)(=O)NCc2cccnc2)ccc1F | - | - | - | 83.2 | - | -
COc1ccccc1N1CCN(C(=O)c2c(-c3ccccc3)noc2C)CC1 | - | - | . | 55.1 | - | .
CCOc1ccc(-n2c(SCC(=O)NC(C)CC)nc3n[nH]c(C)c3c2=N)cc1 (centres undefined) | - | - | . | - | - | .
CCN(CC)c1ccc(/C=C(/C#N)c2nc3ccccc3[nH]2)c(OC(C)C)c1 | - | 74 | - | - | - | -
CCCn1nnc(NC(=O)c2ccc(Br)cc2)n1 | - | - | - | 55.8 | - | -
O=C(c1cccc(C(F)(F)F)c1)N1CCCCCC1 | - | - | - | - | - | -
O=S(=O)(CCc1nc2ccccc2o1)c1ccc2ccccc2c1 | 2.7 | - | - | - | - | -
CC(C)OCCCn1c(=S)[nH]c2cc3c(cc2c1=O)OCO3 | - | - | - | - | - | -
Cc1cc(=O)oc2cc(OCC(=O)Nc3nnc(C(C)C)s3)ccc12 | - | - | - | - | - | -
O=C1CCN(S(=O)(=O)c2ccccc2)C2CCCCC12 (centres undefined) | - | - | - | 94 | - | -
Clc1ccc(CSc2cc3c(nn2)-c2ccccc2CC3)cc1 | - | - | - | - | - | -
COc1cc(/C=N/n2cnnc2)ccc1OCCSc1ccc(C)cc1 | - | 53.8 | - | 79.5 | - | -
Cc1ccc(C(=O)N2C3C=CC(C3)C2(C(F)(F)F)C(F)(F)F)cc1 (centres undefined) | - | - | - | - | - | -
SMILES | CYP2C9 act | CYP2C9 inh | sEH inhibitor | CYP2C19 inhib | CYP2C19 activ | sEH activator
Cc1nc2cc(NC(=O)COc3ccccc3C#N)ccc2n1-c1ccccc1 | - | - | - | - | - | -
O=C1c2ccccc2C(O)N1Cc1ccco1 (centres undefined) | - | - | . | - | - | .
CC1=C(C#N)C(Nc2cccc(C)n2)(C(F)(F)F)C(=O)N1 (centres undefined) | - | - | - | 75 | - | -
CC1(C)Cc2c(C#N)c(N3CCOCC3)nc(-c3ccccc3)c2CO1 | . | . | - | . | . | -
O=C(Nc1cnccn1)c1cccs1 | - | - | . | - | - | .
Cc1ccc(S(=O)(=O)NC2=NCN(CCN3CCOCC3)CN2)cc1 | - | - | - | - | - | -
CCOC(=O)CCSc1nc(C(C)(C)C)cc(C(F)(F)F)c1C#N | . | . | - | . | . | -
N#C/C(Cn1c[n+](NC(=O)Nc2ccccc2)cn1)=N/O | - | - | - | - | - | -
CCOC(=O)c1ccc(NC(=O)C2CCCN(S(=O)(=O)c3ccc(F)cc3)C2)cc1 (centres undefined) | - | - | - | - | - | -
CC(CNCc1ccc2c(c1)OCO2)NCc1ccc2c(c1)OCO2 (centres undefined) | - | - | . | 67.2 | - | .
